Records with an inconclusive call do not appear. Calls of active or inactive are those of the source. Calls come from the whole dose curve; as a rule, active = well fitted curve in the direction sought with a large enough effect; inconclusive = small, poorly fitted or top-dose-only effect, or another doubt; inactive = no such curve, though single readings can be large; an effect the other way counts as inactive or inconclusive.
Assays:
[1] = molecular target: Single-stranded DNA cytosine deaminase (Homo sapiens) (UniProt Q9GZX7); assay: Validation qHTS assay for inhibitors of Activation Induced Cytidine Deaminase (AID): AID signal (AID 1347429); details: Recombinant AID, FRET ssDNA deamination with UDG, fluorescence; series mostly up to 115 µM
Single-stranded DNA cytosine deaminase (Homo sapiens), sequence (Q9GZX7 whole entry, looked up): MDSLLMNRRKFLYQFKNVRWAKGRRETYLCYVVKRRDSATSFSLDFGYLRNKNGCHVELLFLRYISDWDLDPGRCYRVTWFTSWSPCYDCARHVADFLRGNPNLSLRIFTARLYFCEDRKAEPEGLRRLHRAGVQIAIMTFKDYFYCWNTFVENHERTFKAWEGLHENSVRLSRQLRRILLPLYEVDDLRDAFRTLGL
Summary of the method: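 Steps: dispense AID with UDG; pin-transfer compound up to 114 uM final; add DJC20/DJC23 substrate and hold 4 hr at room temperature; add NaOH, hold 30 min; read FRET signal (540/590 nm).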

[2] = Primary qHTS for inhibitors of La Crosse Virus (LACV) - induced cell death in SH-SY5Y cells (AID 1508616); details: SH-SY5Y LACV cytopathicity rescue, ATP luminescence, 6 d; series mostly up to 9.63 µM;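 note: top concentration of the series differs between compounds; higher means more rescue of cells from virus-induced death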
Summary of the method: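 SH-SY5Y, 6000 cells/well; cpd via pin tool in DMSO; LACV 0.01 MOI; 6 d 37C 5% CO2; ATPLite, 5 min RT; luminescence normalized to ±virus DMSO controls.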

[3] = molecular target: Calcium and integrin-binding protein 1 (Homo sapiens) (UniProt Q99828); assay: Validation qHTS for Identification of Calcium Integrin Binding protein 1 (CIB1) Competitor (AID 1508618); details: CIB1-GST / FITC-alphaIIb peptide fluorescence polarization; series mostly up to 114 µM
Calcium and integrin-binding protein 1 (Homo sapiens), sequence (Q99828 whole entry, looked up): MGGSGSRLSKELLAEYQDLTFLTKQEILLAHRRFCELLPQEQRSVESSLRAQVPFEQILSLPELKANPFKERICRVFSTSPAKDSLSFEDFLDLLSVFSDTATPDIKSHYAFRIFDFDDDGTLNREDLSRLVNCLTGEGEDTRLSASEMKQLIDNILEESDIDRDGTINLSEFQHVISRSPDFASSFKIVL
Summary of the method: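 CIB1-GST (1 uM final) incubated 15 min at room temperature with compounds (up to 114 uM), then FITC-labelled alphaIIb peptide (100 nM) added. FP read (Ex 480/Em 540) after 15 min, pH 7.4 buffer containing 5 mM CaCl2.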

Papain (Carica papaya) = Papain (Carica papaya) (UniProt P00784); assay: Primary qHTS assay for inhibitors of the protease papain (AID 1645873); details: papain Z-FR-AMC cleavage, AMC fluorescence; series mostly up to 49.8 µM;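 note: papain turnover of Z-FR-AMC read as the AMC fluorescence gain over 10 min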; note: potency is the fitted concentration of half-maximal effect
Papain (Carica papaya), sequence (P00784 whole entry, looked up): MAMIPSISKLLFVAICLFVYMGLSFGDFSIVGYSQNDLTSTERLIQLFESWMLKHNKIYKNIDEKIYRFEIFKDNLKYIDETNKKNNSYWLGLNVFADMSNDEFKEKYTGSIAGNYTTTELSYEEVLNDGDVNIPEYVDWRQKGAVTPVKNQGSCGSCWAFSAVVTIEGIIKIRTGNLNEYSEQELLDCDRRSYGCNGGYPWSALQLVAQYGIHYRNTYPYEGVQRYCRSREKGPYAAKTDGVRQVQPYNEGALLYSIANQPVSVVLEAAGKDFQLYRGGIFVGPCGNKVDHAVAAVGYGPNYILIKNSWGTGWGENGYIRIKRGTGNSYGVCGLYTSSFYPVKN

[4] = Primary qHTS for small molecule stabilizers of the endoplasmic reticulum resident proteome: Secreted ER Calcium Modulated Protein (SERCaMP) assay (AID 1508630); details: SH-SY5Y GLuc-SERCaMP (Gaussia luciferase released on ER calcium loss) secretion, thapsigargin, luminescence; series mostly up to 38.4 µM
Summary of the method: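 The SH-SY5Y reporter protocol was run at 3 concentrations up to 38.3 uM (primary) or 11 concentrations (follow-up): 16 h compound, 100 nM thapsigargin for 4 h, then extracellular luciferase luminescence.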

[5] = Counterscreen qHTS for small molecule stabilizers of the endoplasmic reticulum resident proteome: GLuc-NoTag assay (AID 1508627); details: Gaussia luciferase NoTag secretion counterscreen, luminescence, thapsigargin 100 nM for final 4 h; series mostly up to 76.4 µM;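 note: SH-SY5Y cells given compound then 100 nM thapsigargin to empty ER calcium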
Summary of the method: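 Counterscreen line: SH-SY5Y-GLuc-NoTag. Seed, 5 h; compound, 19 h; thapsigargin 100 nM, 4 h; 37C/5% CO2. Readout: secreted GLuc luminescence, coelenterazine 0.07x final, no lysis.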

[6] = Primary qHTS for inhibitors of nuclear receptor binding SET domain protein 2 (NSD2) in an isogenic RCH-ACV NSD2 p.E1099K mutant (9B) (AID 1645876); details: RCH-ACV (leukaemia line) NSD2 E1099K (9B) viability, CellTiter-Glo, 72 h; series mostly up to 44.9 µM; note: potency is the fitted concentration of half-maximal effect; nearly all actives have a fitted effect of over 70% in size
[7] = molecular target: Rap guanine nucleotide exchange factor 3 (Homo sapiens) (UniProt O95398); assay: Confirmatory qHTS for agonist of cAMP-regulated guanine nucleotide exchange factor 3 (EPAC1) (AID 1645881); details: EPAC1 Rap1B BODIPY-GDP exchange fluorescence; series mostly up to 154 µM;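 note: EPAC1 catalysed release of BODIPY-GDP from Rap1B seen as fluorescence loss; nearly all actives have a fitted effect of over 75% in size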
Rap guanine nucleotide exchange factor 3 (Homo sapiens), sequence (O95398 whole entry, looked up): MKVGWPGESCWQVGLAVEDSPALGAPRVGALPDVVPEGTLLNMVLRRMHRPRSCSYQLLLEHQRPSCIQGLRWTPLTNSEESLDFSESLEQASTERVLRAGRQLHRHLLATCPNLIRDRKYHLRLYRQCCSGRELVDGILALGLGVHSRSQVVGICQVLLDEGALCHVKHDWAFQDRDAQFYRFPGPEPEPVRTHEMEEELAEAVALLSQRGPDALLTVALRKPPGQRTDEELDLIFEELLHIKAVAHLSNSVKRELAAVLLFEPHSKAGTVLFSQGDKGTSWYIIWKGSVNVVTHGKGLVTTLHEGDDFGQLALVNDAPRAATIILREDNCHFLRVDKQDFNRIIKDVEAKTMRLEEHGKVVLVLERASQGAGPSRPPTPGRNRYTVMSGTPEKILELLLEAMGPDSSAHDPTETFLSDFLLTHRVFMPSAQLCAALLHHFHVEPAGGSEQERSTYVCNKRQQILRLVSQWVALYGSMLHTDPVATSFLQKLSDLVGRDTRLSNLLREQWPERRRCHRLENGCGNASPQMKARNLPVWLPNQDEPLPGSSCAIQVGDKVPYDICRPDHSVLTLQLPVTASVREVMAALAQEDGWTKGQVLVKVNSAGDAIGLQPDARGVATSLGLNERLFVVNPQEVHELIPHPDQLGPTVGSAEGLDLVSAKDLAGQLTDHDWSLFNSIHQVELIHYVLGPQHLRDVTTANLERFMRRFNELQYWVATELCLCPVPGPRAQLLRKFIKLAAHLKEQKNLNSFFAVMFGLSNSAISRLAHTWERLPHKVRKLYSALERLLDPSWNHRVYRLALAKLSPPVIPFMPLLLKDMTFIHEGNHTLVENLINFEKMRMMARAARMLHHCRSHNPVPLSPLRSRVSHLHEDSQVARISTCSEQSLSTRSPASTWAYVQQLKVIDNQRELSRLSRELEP

[8] = molecular target: Rap guanine nucleotide exchange factor 4 (Homo sapiens) (UniProt Q8WZA2); assay: Confirmatory qHTS for agonist of cAMP-regulated guanine nucleotide exchange factor 4 (EPAC2) (AID 1645884); details: EPAC2 GEF activity, Rap1B-BODIPY-GDP fluorescence; series mostly up to 154 µM;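 note: nucleotide exchange releases bodipy-GDP from Rap1 and this lowers its fluorescence; nearly all actives have a fitted effect of over 65% in size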
Rap guanine nucleotide exchange factor 4 (Homo sapiens), sequence (Q8WZA2 whole entry, looked up): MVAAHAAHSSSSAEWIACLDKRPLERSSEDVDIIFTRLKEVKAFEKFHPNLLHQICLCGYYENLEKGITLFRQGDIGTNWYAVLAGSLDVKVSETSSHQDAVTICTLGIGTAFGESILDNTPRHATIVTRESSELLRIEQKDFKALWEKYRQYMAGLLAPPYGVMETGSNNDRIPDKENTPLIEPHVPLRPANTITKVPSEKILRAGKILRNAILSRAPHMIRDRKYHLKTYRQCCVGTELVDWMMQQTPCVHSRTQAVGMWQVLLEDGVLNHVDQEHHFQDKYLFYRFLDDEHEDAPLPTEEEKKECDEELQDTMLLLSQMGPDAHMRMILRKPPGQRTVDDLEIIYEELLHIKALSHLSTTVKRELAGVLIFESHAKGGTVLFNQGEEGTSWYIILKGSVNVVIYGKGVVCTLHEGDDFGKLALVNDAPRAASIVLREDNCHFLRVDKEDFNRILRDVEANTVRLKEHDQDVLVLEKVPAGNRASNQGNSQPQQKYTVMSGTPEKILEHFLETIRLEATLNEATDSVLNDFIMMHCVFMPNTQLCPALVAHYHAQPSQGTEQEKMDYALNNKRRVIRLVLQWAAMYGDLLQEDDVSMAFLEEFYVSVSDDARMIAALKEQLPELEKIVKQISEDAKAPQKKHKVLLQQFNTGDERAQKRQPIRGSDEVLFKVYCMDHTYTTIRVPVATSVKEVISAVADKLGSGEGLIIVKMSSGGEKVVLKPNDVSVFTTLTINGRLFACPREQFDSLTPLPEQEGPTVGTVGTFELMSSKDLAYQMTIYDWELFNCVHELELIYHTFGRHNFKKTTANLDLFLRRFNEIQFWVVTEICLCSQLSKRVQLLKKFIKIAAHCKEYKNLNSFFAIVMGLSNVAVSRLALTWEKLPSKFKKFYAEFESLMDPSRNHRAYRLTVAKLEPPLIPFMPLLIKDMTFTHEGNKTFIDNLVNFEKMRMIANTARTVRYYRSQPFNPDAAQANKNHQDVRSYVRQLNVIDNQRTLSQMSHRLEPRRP

Measured: Potency

CC(C)CC(NP(=O)(O)O[C@@H]1O[C@@H](C)[C@H](O)[C@@H](O)[C@H]1O)C(=O)NC(Cc1c[nH]c2ccccc12)C(=O)O (stereo not given in full)
inactive: [1] | [2] | [3] | Papain (Carica papaya)

CC[C@@H](C)[C@H]1O[C@]2(CC[C@H]1C)C[C@@H]1C[C@@H](CC=C(C)[C@@H](O[C@H]3C[C@H](OC)[C@@H](O[C@H]4C[C@H](OC)[C@@H](O)[C@H](C)O4)[C@H](C)O3)[C@@H](C)C=CC=C3CO[C@@H]4[C@H](O)C(C)=C[C@@H](C(=O)O1)[C@]34O)O2
inactive: [1] | [2] | [3] | Papain (Carica papaya)

NCCCCCCCCCCN
inactive: [1] | [2] | [3] | Papain (Carica papaya)

CO/S(=N\S(=O)(=O)c1ccc(Cl)cc1)c1ccc([N+](=O)[O-])cc1 (stereo not given)
inactive: [1] | [2] | [4]

CN(C)CCC(c1ccc(Cl)cc1)c1ccccn1 (stereo not given)
inactive: [1] | [2] | Papain (Carica papaya)

O=C(/C=C/c1ccc(O)cc1)c1ccc(O)cc1O
inactive: [1] | [3] | [5] | [4] | Papain (Carica papaya)
active: [6] 8.33 µM

CC(C)(C)c1ccc(S(=O)(=O)/C=C/C#N)cc1
inactive: [1] | [3] | [4] | Papain (Carica papaya)

CCOC(=O)C1=C(C)NC(C)=C(C(=O)OCC)C1c1c(F)c(F)c(F)c(F)c1F
active: Papain (Carica papaya) 25.1 µM
inactive: [1] | [2] | [4] | [7] | [8]

O=C(O)/C=C/C(O)c1ccc(Cl)cc1 (stereo not given)
inactive: [1] | [2] | [4]

CCCn1c(=O)c2[nH]c(-c3ccc(OCC(=O)NCCN)cc3)nc2n(CCC)c1=O
inactive: [1] | [2] | [4]
